Inconclusive results are not listed. Entries that show only a call come without a potency. The source made the active and inactive calls. Calls come from the whole dose curve; as a rule, active = well fitted inhibition curve with a large enough effect; inconclusive = small, poorly fitted or top-dose-only effect; inactive = flat fitted curve, though single readings scatter.
Target: Aldehyde dehydrogenase, mitochondrial (Homo sapiens) (UniProt P05091)
Experiment: qHTS for Inhibitors of the Aldehyde Dehydrogenase Family (ALDH2) Primary screen (AID 2061308); note: nearly all actives have a fitted effect of over 55% in size
Details: ALDH2 enzyme inhibition qHTS, 1536-well; series mostly up to 56 µM
Potency is the fitted concentration of half-maximal effect.

| Structure (SMILES) | Potency |
| --- | --- |
| CO/N=C(/C(=O)N[C@@H]1C(=O)N2C(C(=O)O)=C(CSC(=O)c3ccco3)CS[C@H]12)c1csc(N)n1 | 17.8 µM (active) |
| COC(=O)C1=COC(O[C@@H]2O[C@H](CO[C@@H]3O[C@H](COC(=O)/C=C\c4ccc(O)cc4)[C@@H](O)[C@H](O)[C@H]3O)[C@@H](O)[C@H](O)[C@H]2O)C2C(CO)=CCC12 (stereo partly drawn) | inactive |
| Cc1cc(N(C)C)ccc1-c1nc2ccc(-c3nc4ccc(N5CCN(C)CC5)cc4[nH]3)cc2[nH]1 | inactive |
| Cc1ccc(C(=O)Nc2noc3ccccc23)cc1 | inactive |
| COc1cc(C(=O)OCC2=CCC3C(C(=O)O)=COC(O[C@@H]4O[C@H](CO)[C@@H](O)[C@H](O)[C@H]4O)C23)ccc1O (stereo partly drawn) | inactive |
| CC(C)(O)/C=C/C1=CC(=O)[C@@](C)(O)C[C@H]1O | inactive |
| CC1CCC2(O1)C(C)(C)CC(O[C@@H]1O[C@H](CO[C@@H]3OC[C@](O)(CO)[C@H]3O)[C@@H](O)[C@H](O)[C@H]1O)CC2(C)O (stereo partly drawn) | inactive |
| C[C@]1(C2CCCC2)Cc2cc(OCC(=O)O)c(Cl)c(Cl)c2C1=O | inactive |
| OC[C@H]1O[C@@H](Oc2cc(O)cc(-c3cc4ccc(O)cc4o3)c2)[C@H](O)[C@@H](O)[C@@H]1O | inactive |
| CC1CC=C2C1CC1(O)C(=O)CC2(C)C1(C)CO (stereo not drawn) | inactive |
| C=C1[C@H]2[C@H](O[C@@H]3O[C@H](COC(=O)/C=C/c4cc(OC)c(O)c(OC)c4)[C@@H](O)[C@H](O)[C@H]3O)OC=C(C(=O)O)[C@H]2C[C@@H]1O | inactive |
| CC1(C)C=Cc2c(ccc3c2[N+]([O-])=C2C3(O)CC34NC(=O)C5(CCCN5C3=O)CC4C2(C)C)O1 (stereo not drawn) | inactive |
| CNC(=S)NS(=O)(=O)c1cc(CCNC(=O)c2cc(Cl)ccc2OC)ccc1OC | inactive |
| COc1cc2c(cc1O)C1(Cc3ccc4c(c3C1=O)OCO4)N(C)CC2 (stereo not drawn) | inactive |
| CC1(CO)CC(O)[C@]2(C(=O)O)CCC34CC3(C=CC3[C@]5(C)C(CC[C@]34C)C(C)(CO)[C@@H](O)[C@H](O)[C@@H]5O)C2C1 (stereo partly drawn) | inactive |
| Cc1nn(C)c2c1C(c1ccc(C(F)(F)F)cc1)C(C#N)=C(N)O2 (stereo not drawn) | inactive |
| CC(C)(Oc1ccc(-c2nc3cc(Cl)ccc3s2)cc1)C(=O)O | inactive |

| Structure (SMILES) | Potency |
| --- | --- |
| COc1cc(C[C@@]2(O)CO[C@@H](c3ccc(O[C@@H]4O[C@H](CO)[C@@H](O)[C@H](O)[C@H]4O)c(OC)c3)[C@H]2CO)ccc1O | inactive |
| CC1=C(C(=O)O[C@@H]2O[C@H](COC3OCC(O)C(O)C3O)[C@@H](O)[C@H](O)[C@H]2O)C(C)(C)CCC1 (stereo partly drawn) | inactive |
| CC1(C)OC(=O)CC(O)C2(C)C1CC(=O)C1(C)C2C(O)CC2(C)C(c3ccoc3)OC(=O)C3OC321 (stereo not drawn) | inactive |
| CC/C=C\C(O)C(O)C1=C(C)C(=O)C2(O1)C(=O)NC(OC)(C(=O)c1ccccc1)C2O (stereo not drawn) | inactive |
| COc1cc(OC)c(NC(=O)c2ccc(Cc3cc4c(cc3C)C(C)(C)CCC4(C)C)o2)c(OC)c1 | inactive |
| COc1cc(/C=C/C(=O)O[C@H]2[C@H](O)[C@@H](CO)O[C@@]2(CO)O[C@H]2O[C@H](CO)[C@@H](O)[C@H](O)[C@H]2O)cc(OC)c1O | inactive |
| Fc1ccc2nc(CCC#Cc3ccccn3)cn2c1 | inactive |
| COc1cc(N2CCOCC2)ccc1Nc1ncc(F)c(Nc2ccccc2NS(C)(=O)=O)n1 | inactive |
| O=[N+]([O-])c1ccc(-[n+]2nc(-c3ccccc3)nn2-c2ccc(I)cc2)cc1 | inactive |
| COc1ncc(Nc2ncc([C@@H](C)N3CCN(S(C)(=O)=O)CC3)cc2-c2nc(C)nc(N)n2)cc1F | inactive |
| CC1CC2OCC3(O)CCC(O)C(C14CC(c1ccoc1)OC4=O)C23CO (stereo not drawn) | inactive |
| CCCC/C=C\CCCCCc1cc(=O)c2ccccc2n1C | 8.91 µM (active) |
| CC(=O)c1c(C)cc2cccc(O)c2c1O[C@@H]1O[C@H](CO)[C@@H](O)[C@H](O)[C@H]1O | inactive |
| C/C=C1\[C@H](OC2OC(COC3OC(CO)C(O)C(O)C3O)C(O)C(O)C2O)OC=C(C(=O)OC)[C@H]1CC(=O)OCCc1ccc(O)cc1 (stereo partly drawn) | inactive |
| COc1ccc(CC2C(=O)NC(C)C(=O)N(C)C3Cc4ccc(cc4)Oc4cc(ccc4OC4OC(CO)C(O)C(O)C4O)CC(C(=O)NC(C)C(=O)NC(C)C(=O)N2C)N(C)C3=O)cc1 (stereo not drawn) | inactive |
| COc1cc(O)cc(O[C@@H]2O[C@H](CO)[C@@H](O[C@@H]3OC[C@](O)(CO)[C@H]3O)[C@H](O)[C@H]2O)c1OC | inactive |

Source: PubChem BioAssay (NCATS)
